# Measurements reported in the supplement of paper PMC10011410.
# ± gives the standard deviation of the averaged measurements.
# Test system: AmpC beta-lactamase (E. coli)
# Experiment: AmpC inhibition relative to DMSO; higher = more inhibition
# Procedure: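 Aggregation counter-screen: inhibition of E. coli AmpC beta-lactamase (5 nM, nitrocefin substrate, 50 mM sodium phosphate pH 7.0, RT, 5 min) by KAT inhibitors at 4, 11, 33 and 100 uM, with or without 0.01% Triton X-100. Percent inhibition is relative to DMSO controls. Four technical replicates.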
# [1] = 4 µM, detergent: 0.01% Triton X-100
# [2] = 11 µM, detergent: 0.01% Triton X-100
# [3] = 33 µM, detergent: 0.01% Triton X-100
# [4] = 100 µM, detergent: 0.01% Triton X-100
# [5] = 100 µM, detergent: no detergent
SMILES,AmpC inhibition [1],"AmpC inhibition (4 µM, detergent: no detergent)",AmpC inhibition [2],"AmpC inhibition (11 µM, detergent: no detergent)",AmpC inhibition [3],"AmpC inhibition (33 µM, detergent: no detergent)",AmpC inhibition [4],AmpC inhibition [5]
CC(=O)c1c(O)c(C)c(O)c(Cc2c(O)c3c(c(C(=O)C=Cc4ccccc4)c2O)OC(C)(C)C=C3)c1O,0.746 ± 2.2%,3.59 ± 4.4%,5.76 ± 7.3%,41 ± 3.5%,-0.691 ± 4%,73.8 ± 1.6%,7.83 ± 5.4%,82.1 ± 1.2%
Cc1cc2c(C(C)C)c(O)c(O)c(C=O)c2c(O)c1-c1c(C)cc2c(C(C)C)c(O)c(O)c(C=O)c2c1O,-0.343 ± 1.1%,0.793 ± 12%,4.76 ± 2.2%,-3.81 ± 3.7%,-3 ± 5.7%,-7.04 ± 18%,6.4 ± 5.5%,32.1 ± 2.7%
O=C(/C(C(N1CC2=CC=CC=C2)=O)=C/C3=C(C)C=C(O)C=C3C)N(CC4=CC=CC=C4)C1=O,4.49 ± 6.9%,2.08 ± 1.8%,3.45 ± 13%,29.6 ± 8.8%,10.9 ± 3.2%,65.9 ± 6.2%,14.8 ± 0.9%,84.9 ± 8.3%
